Among the data in PubChem BioAssay (Tox21) are Potency and max response values, retold here.

A short description of test [1]: qHTS RealTime-Glo MT Cell Viability Assay in HEK293 cells - 16 hour (AID 1224872). Also: nearly all actives have a fitted effect of over 50% in size. Also: potency is read from the fitted curve at half-maximal effect. In short, it runs like this: (§1)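 Homogeneous bioluminescent viability format in HEK293 cells (600 cells/well). Following 5 h at 37 C/5% CO2, 23 nL compound was pintooled; the signal was measured repeatedly during 40 h incubation.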
(In general: qHTS replaces the single test concentration by a dilution series.)

A short description of test [2]: qHTS RealTime-Glo MT Cell Viability Assay in HepG2 cells - 8 hour (AID 1224873). Also: nearly all actives have a fitted effect of over 55% in size. Also: potency is read from the fitted curve at half-maximal effect. In short, it runs like this:
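HepG2 cells (600/well) mixed with RealTime-Glo MT reagent, settled 5 h at 37 C/5% CO2 before compound addition. Nonlytic NanoLuc luminescence from viable-cell prosubstrate reduction read repeatedly during 40 h treatment at 37 C.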

A short description of test [3]: qHTS RealTime-Glo MT Cell Viability Assay in HEK293 cells - 40 hour (AID 1224874). Also: nearly all actives have a fitted effect of over 50% in size. Also: potency is read from the fitted curve at half-maximal effect. As to conditions: RealTime-Glo luminescence; max response: stronger effect = lower value. A digest of the protocol: (§2)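 Luminescence readout at each listed time point; HEK293, 600 cells/well, RealTime-Glo MT reagent added with cells; compounds pinned (23 nL in DMSO) after 5 h at 37 C; continuous culture at 37 C.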

A short description of test [4]: A CellTox Green Cytotoxicity Assay to monitor cytotoxicity in HEK293 cells - 24 hour (AID 1224875). Also: nearly all actives have a fitted effect of over 45% in size. Also: potency is read from the fitted curve at half-maximal effect. In short, it runs like this:
(§3)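 Read-out: fluorescence of a cell-impermeant cyanine dye staining DNA of dead cells, proportional to cytotoxicity. HEK293, 600 cells/well with reagent, compound (23 nL DMSO) added after 5 h; reads at 0, 8, 16, 24, 32, 40 h.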

Test [5] is described as follows: qHTS RealTime-Glo MT Cell Viability Assay in HepG2 cells - 32 hour (AID 1224877). Also: nearly all actives have a fitted effect of over 55% in size. Also: potency is read from the fitted curve at half-maximal effect. In short, it runs like this: (§4)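 Cell number in HepG2 cultures estimated from NanoLuc luminescence generated by metabolic reduction of a prosubstrate by living cells. The homogeneous, nonlytic format allowed repeated reads at 0, 8, 16, 24, 32 and 40 h of compound exposure.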
Test [6] in a line: A CellTox Green Cytotoxicity Assay to monitor cytotoxicity in HepG2 cells - 24 hour (AID 1224878). Also: nearly all actives have a fitted effect of over 45% in size. Also: potency is read from the fitted curve at half-maximal effect. A digest of the protocol:
(§5)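 HepG2, 600 cells/well premixed w/ CellTox Green; 5 h settle, 37 C/5% CO2; pintool cpd add (DMSO); 37 C, 40 h; fluorescence read at 0, 8, 16, 24, 32, 40 h.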

Test [7] can be described thus: A CellTox Green Cytotoxicity Assay to monitor cytotoxicity in HepG2 cells - 40 hour (AID 1224879). Also: nearly all actives have a fitted effect of over 40% in size. Also: potency is read from the fitted curve at half-maximal effect. In short, it runs like this: as §5
Test [8] can be described thus: qHTS RealTime-Glo MT Cell Viability Assay in HEK293 cells - 0 hour (AID 1224880). Also: top concentration of the series differs between compounds; nearly all actives have a fitted effect of over 45% in size. In short, it runs like this: as §2
Test [9] can be described thus: A CellTox Green Cytotoxicity Assay to monitor cytotoxicity in HEK293 cells - 32 hour (AID 1224881). Also: nearly all actives have a fitted effect of over 40% in size. Also: potency is read from the fitted curve at half-maximal effect. A digest of the protocol:
as §3

Test [10] can be described thus: A CellTox Green Cytotoxicity Assay to monitor cytotoxicity in HepG2 cells - 0 hour (AID 1224882). Also: nearly all actives have a fitted effect of over 35% in size. Also: potency is read from the fitted curve at half-maximal effect. A digest of the protocol: as §5
Test [11] in a line: A CellTox Green Cytotoxicity Assay to monitor cytotoxicity in HepG2 cells - 32 hour (AID 1224883). Also: nearly all actives have a fitted effect of over 50% in size. Also: potency is read from the fitted curve at half-maximal effect. In short, it runs like this:
as §5

Test [12] in a line: A CellTox Green Cytotoxicity Assay to monitor cytotoxicity in HEK293 cells - 8 hour (AID 1224884). Also: nearly all actives have a fitted effect of over 35% in size. Also: potency is read from the fitted curve at half-maximal effect. A digest of the protocol:
as §3

Test [13] is described as follows: qHTS RealTime-Glo MT Cell Viability Assay in HepG2 cells - 16 hour (AID 1224885). Also: nearly all actives have a fitted effect of over 50% in size. Also: potency is read from the fitted curve at half-maximal effect. A digest of the protocol:
as §4

Test [14] in a line: qHTS RealTime-Glo MT Cell Viability Assay in HEK293 cells - 24 hour (AID 1224886). Also: nearly all actives have a fitted effect of over 50% in size. Also: potency is read from the fitted curve at half-maximal effect. In short, it runs like this: as §1
The nature of test [15]: qHTS RealTime-Glo MT Cell Viability Assay in HEK293 cells - 8 hour (AID 1224887). Also: nearly all actives have a fitted effect of over 50% in size. Also: potency is read from the fitted curve at half-maximal effect. In short, it runs like this: as §2
The nature of test [16]: A CellTox Green Cytotoxicity Assay to monitor cytotoxicity in HEK293 cells - 16 hour (AID 1224888). Also: nearly all actives have a fitted effect of over 35% in size. Also: potency is read from the fitted curve at half-maximal effect. In short, it runs like this:
as §3

A short description of test [17]: qHTS RealTime-Glo MT Cell Viability Assay in HepG2 cells - 0 hour (AID 1224889). Also: nearly all actives have a fitted effect of over 50% in size. A digest of the protocol: as §4
Test [18] is described as follows: A CellTox Green Cytotoxicity Assay to monitor cytotoxicity in HepG2 cells - 8 hour (AID 1224890). Also: nearly all actives have a fitted effect of over 45% in size. Also: potency is read from the fitted curve at half-maximal effect. A digest of the protocol: as §5
The nature of test [19]: A CellTox Green Cytotoxicity Assay to monitor cytotoxicity in HepG2 cells - 16 hour (AID 1224876). Also: nearly all actives have a fitted effect of over 45% in size. Also: potency is read from the fitted curve at half-maximal effect. A digest of the protocol: as §5
The nature of test [20]: A CellTox Green Cytotoxicity Assay to monitor cytotoxicity in HEK293 cells - 40 hour (AID 1224871). Also: nearly all actives have a fitted effect of over 45% in size. In short, it runs like this: as §3

Values joined by “and” are separate entries in the source; they are usually repeats but may differ in a detail not shown here. Equal entries are not always repeated. Records with an inconclusive call do not appear. A structure can be active in one record and inactive in another. Active and inactive are the calls of the source. Calls follow the shape of the dose curve; as a rule, active = well fitted curve in the direction sought with a large enough effect in the repeat runs; inconclusive = weak or mixed curves; inactive = no such curve, though single readings can be large; an effect the other way counts as inactive or inconclusive.
% is scaled to controls: 0 for no effect and ±100 for the full control effect.

Regarding `CCCCCCOC(=O)C(C)CC` (centres undefined), the Potency result in test [1], in test [2], in [4], in [5], in test [6] and in [7] was “inactive” throughout. In addition, the Potency entry in test [8], in test [9], in test [10], in test [11], in test [12] and in [13] was “inactive” throughout. Also, the Potency result in test [14], in test [15], in [16], in [17] and in test [18] was “inactive” in each case. In addition, the max response in test [3] was -1.46% (inactive).
Consider `CC(C)CCOC(=O)/C=C/c1ccccc1`, for which the Potency entry in test [1], in test [2], in [4], in test [19], in test [5] and in [6] was “inactive” throughout. For the same molecule, the Potency result in test [7], in test [8], in [10], in [11], in test [12] and in test [13] was “inactive” each time. In addition, the Potency result in [14], in test [15], in test [16], in test [17] and in test [18] was “inactive” in each case. In addition, the max response in test [3] is -4.61% (inactive).
Consider `C=Cc1ccccc1C=C`, for which the Potency entry in test [1], in [2], in [4], in [19], in test [5] and in test [6] was “inactive” throughout. In addition, the Potency result in [8], in test [9], in test [10], in test [11], in [12] and in test [13] was “inactive” throughout. For the same molecule, the Potency result in test [14], in test [15], in test [16], in test [17] and in [18] was “inactive” each time. Also, the max response in test [3] was 16.3% (inactive).
Consider `O=C(O)Cc1ccc2c(c1)C(=O)c1ccccc1CO2`, for which the Potency entry in [1], in [2], in [4], in test [19], in test [5] and in [6] was “inactive” each time. Further, the Potency result in [7], in test [8], in [9], in [10], in test [11] and in test [12] was “inactive” each time. Besides, the Potency entry in test [13], in [14], in test [15], in test [16], in [17] and in test [18] was “inactive” each time. Further, the max response in test [3] was 1.5% (inactive).
With `CCC(C)(CCC(C)C)C(=O)[O][Sn]([CH3])([CH3])[O]C(=O)C(C)(CC)CCC(C)C` (centres undefined), the Potency entry in test [20], in [4], in test [19], in [5], in test [6] and in test [7] was “inactive” throughout. The Potency entry in test [8], in test [9], in [10], in [11], in [12] and in test [13] was “inactive” each time. Moreover, the Potency result in test [14], in test [15], in test [16], in test [17] and in test [18] was “inactive” throughout. Besides, the max response in [3] was 0.738% (inactive).
For `Cc1ccc(C(C)C)cc2c(C)ccc1-2`, the Potency result in test [1], in [2], in test [4], in [19], in test [5] and in test [6] was “inactive” in each case. For the same molecule, the Potency result in test [7], in test [8], in test [9], in test [10], in test [11] and in [12] was “inactive” throughout. Also, the Potency entry in [13], in test [14], in [15], in [16], in test [17] and in [18] was “inactive” throughout. Also, in test [3], the max response was -5.67% (inactive).
With `CCCC(=O)OCCc1ccccc1`, the Potency entry in test [1], in test [2], in test [5], in test [8], in test [13] and in [14] was “inactive” throughout. The Potency entry in test [15] and in test [17] was “inactive” each time. Also, the max response in test [3] was 5.68% (inactive). The Potency in test [4] is 43.6 µM (active); in test [19] it was 43.6 µM (active); in test [6] it was 43.6 µM (active); in test [7], 49 µM (active); in test [9] it was 49 µM (active); in test [10] it was 38.9 µM (active). Also, the Potency is 43.6 µM (active) in test [11], 38.9 µM (active) in test [12], 43.6 µM (active) in [16] and 43.6 µM (active) in [18].
With `Cc1nc2n(c(=O)c1CCN1CCC(c3noc4cc(F)ccc34)CC1)CCCC2`, the Potency in test [1] is 3.01 µM (active); in [3] it was 3.01 µM (active); in [14], 3.38 µM (active); in [15] it was 3.01 µM (active). For the same molecule, the Potency result in [2], in test [4], in test [19], in test [5], in test [6] and in test [7] was “inactive” each time. The Potency entry in test [8], in [9], in test [10], in test [11], in [12] and in test [13] was “inactive” each time. The Potency entry in test [16], in [17] and in test [18] was “inactive” each time.
For the molecule `CCN(CCN)c1cccc(C)c1`, the Potency entry in [1], in [2], in test [4], in test [5], in test [6] and in [7] was “inactive” each time. For the same molecule, the Potency entry in test [8], in test [9], in test [10], in [11], in [12] and in [13] was “inactive” throughout. Moreover, the Potency entry in [14], in test [15], in test [16], in test [17] and in test [18] was “inactive” each time. Moreover, the max response in [3] was -16.9% (inactive) and 1.24% (inactive).
`CCCCCC/C=C\CCCCCCCC(=O)O`: the Potency result in test [1], in test [2], in [4], in test [19], in [5] and in test [6] was “inactive” each time. The Potency result in [7], in test [8], in [9], in test [10], in test [11] and in [12] was “inactive” throughout. In addition, the Potency result in test [13], in test [14], in test [15], in test [16], in test [17] and in test [18] was “inactive” in each case. Besides, the max response in [3] is -4.29% (inactive).
In the case of `CCCCCCCCCCCCCC[N+](C)(C)C`, the Potency in test [1] was 21.1 µM (active) and 6.91 µM (active); in test [2] it was 18.8 µM (active) and 54.9 µM (active) and inactive; in [3], 3.35 µM (active) and 4.89 µM (active) and 2.13 µM (active); in test [4], 37.6 µM (active) and 48.9 µM (active) and 26.8 µM (active); in [19], 16.8 µM (active) and 43.6 µM (active) and 23.9 µM (active); in [5] it was 9.44 µM (active) and 19.5 µM (active) and 23.9 µM (active). In addition, the Potency in [6] is 10.6 µM (active) and 19.5 µM (active) and 23.9 µM (active); in test [7] it was 7.5 µM (active) and 15.5 µM (active) and 19 µM (active); in test [9] it was 29.9 µM (active) and 48.9 µM (active) and 26.8 µM (active); in test [11], 10.6 µM (active) and 17.4 µM (active) and 21.3 µM (active); in test [12] it was 47.3 µM (active) and 43.6 µM (active); in test [13], 16.8 µM (active) and 48.9 µM (active). For the same molecule, the Potency in test [14] was 16.8 µM (active) and 21.8 µM (active); in test [15], 53.1 µM (active) and inactive; in [16] it was 47.3 µM (active) and 48.9 µM (active) and 47.7 nM (active); in [18], 18.8 µM (active) and 54.9 µM (active) and inactive. Also, the Potency result in test [8], in test [10] and in test [17] was “inactive” each time.
